Results on 39 compounds are retold here after PubChem BioAssay.

“And” between values parts separate entries of the source, which are not always exact repeats. Equal values may be shown once. The source made the active and inactive calls.

This experiment in a line: growth of efflux-deficient E. coli DRC39 – strain DRC39, OD650, 48 h, E. coli filamentation inducers, primary screen (AID 1179).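 Also: screen aims at cell division blockers that make cells filament.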 The following applies: E. coli DRC39 delta-acrAB growth, higher = more signal, called active from +8 up or from −8 down.
As to `CO[C@H]1COC(=O)CC=C[C@@H](C)COC(=O)[C@H](CCSC)NC(=O)CC=C[C@@H]1C`, the z-score is -1.27 (inactive) and 0.0985 (inactive).

Turning to `C=CCN(CCCCC)C(=O)C1N(C(C)(C)CO)C(=O)C2C(C(=O)O)C3C=CC21O3` (centres undefined), the z-score is -0.396 (inactive) and 0.2 (inactive). In the case of `C=CCN1C(=O)[C@]2(O[C@H](CCn3cc(CCO)nn3)[C@@H]([Si](C)(C)c3ccc(OC)cc3)[C@@H]2C)c2cc(N3C(=O)c4cccc5cccc3c45)ccc21` it was 0.906 (inactive) and 0.389 (inactive). For the compound `CCC[C@@H]1C[C@@]1(CCC)[C@@H](NC(=O)c1ccc(-c2ccccc2)cc1)c1cccc(Cl)c1`, the z-score is -0.61 (inactive) and -0.0929 (inactive). In the case of `C[C@@H]1CC[C@H]2C(=O)O[C@H](CN=[N+]=[N-])CN2[C@H]1c1ccc(Br)cc1` it was -0.633 (inactive) and -1.31 (inactive); in that of `C[C@@H]1CN2[C@@H](CC[C@@H](C)[C@@H]2c2ccc(Br)cc2)C(=O)O1`, -1.32 (inactive) and -0.313 (inactive). Turning to `COc1ccc(O[C@H]2C=C[C@@H](c3ccccc3)O[C@@H]2COC(=O)CCC(C)=NO[C@H](C)c2cn([C@H](CO)Cc3ccccc3)nn2)cc1`, the z-score is -0.313 (inactive) and 0.596 (inactive). In the case of `CON(C)C(=O)c1nnc2c3ccccc3n(S(=O)(=O)c3ccc(C)cc3)c2n1` it was -0.512 (inactive) and -0.404 (inactive); in that of `COc1ccc(COC(=O)NN=C2C[C@@H](O)[C@@H](O)[C@@H]3[C@@H]4C(=O)N(C(C)(C)C)C(=O)[C@@H]4CC[C@H]23)cc1`, 0.0442 (inactive); in that of `COC(=O)C1=C(C)N(Cc2ccccc2)[C@]23O[C@](C(=O)OC)(C(=O)N2[C@@H]1c1ccccc1)[C@@H](C(=O)OC)[C@H]3C(=O)OC`, 0.165 (inactive) and 0.532 (inactive). In the case of `C[C@@H]1CC[C@H]2C(=O)NC[C@@H](O)CN2[C@H]1c1ccc(Br)cc1` it was -0.882 (inactive) and 0.26 (inactive).

Take `C#CCCCON=C1C[C@@H](O)[C@@H](O)[C@@H]2[C@@H]3C(=O)N(C4CCCCC4)C(=O)[C@@H]3CC[C@H]12`: the z-score is 0.771 (inactive). For `C[C@@H]1CC[C@@H](C(=O)O)N[C@H]1c1ccc(-c2ccco2)cc1` the value was -0.551 (inactive).

As to `C=CCN(C(=O)C1N(C(C)(C)CO)C(=O)C2C(C(=O)O)C3C=CC21O3)C(C)(C)C` (centres undefined), the z-score was -0.687 (inactive) and 0.356 (inactive).

Take `C=CCN(C(=O)C(c1cccs1)N(C(=O)/C=C\C(=O)O)c1ccc(CCO)cc1)C(C)(C)C` (centres undefined): the z-score was 0.864 (inactive) and 0.356 (inactive).

Consider `Cc1ccc(S(=O)(=O)N[C@H]2COC(=O)[C@@H](Cc3ccccc3)NC(=O)[C@@H](C)COC(=O)CC=C[C@@H]2C)cc1`, for which the z-score was -0.479 (inactive) and 0.385 (inactive). For `CC(C)[Si]1(C(C)C)OCc2cc(CCCc3cc4c(c(CCc5ccccc5)n3)[Si](C(C)C)(C(C)C)OC4)nc(CCc3ccccc3)c21` the value was 1.19 (inactive) and -0.0698 (inactive); for `O=c1n(-c2ccccc2)c(=O)n2n1CC[C@@H]1C(=NOC[C@@H](O)COCc3ccco3)[C@H]3O[C@H]3[C@@H](O)[C@@H]12`, -0.802 (inactive) and -0.756 (inactive). In the case of `O=C1C[C@]2(c3ccc([N+](=O)[O-])cc3)C(=O)N(Cc3ccccc3)c3cc(CO)ccc3[C@H]2N1C1CCCCC1` it was 0.566 (inactive) and -0.0186 (inactive); in that of `CCOC(=O)[C@H](CC(C)C)NC(=O)CCC1CC(OC(=O)NCc2cccc3ccccc23)CC2(CCCC(COC(=O)NCc3ccccc3)O2)O1` (some centres undefined), -0.102 (inactive). For `CCOC(=O)c1ccc(NC(=O)O[C@H]2[C@H](OC(=O)Nc3ccccc3)[C@H](OC(=O)Nc3ccccc3)[C@@H](OC)O[C@@H]2CO)cc1` the value was 0.496 (inactive) and -0.189 (inactive); for `CC[C@@H]1C(Sc2ccccc2)C(C(=O)O)[C@H](c2ccc(C)cc2)N1S(=O)(=O)c1ccc(C)cc1` (some centres undefined), -0.106 (inactive) and 0.575 (inactive). As for `CCCC[C@@H]1CN2[C@@H](CC[C@@H](C)[C@@H]2c2ccc(Br)cc2)C(=O)O1`, the z-score is 0.535 (inactive) and -1.07 (inactive). Take `C=CCN(CCCCC)C(=O)C(c1cccs1)N(C(=O)/C=C\C(=O)O)c1ccc(CCO)cc1` (centres undefined): the z-score is 0.712 (inactive) and 0.685 (inactive). In the case of `C=C(C)C(=O)OC[C@@H]1CN2[C@@H](CC[C@@H](C)[C@@H]2c2ccc(Br)cc2)C(=O)O1`, the z-score is 0.682 (inactive). In the case of `COC(=O)C1=C2N(Cc3ccccc3)C(C)=C(C(=O)OC)[C@@H](c3ccccc3)N2C(=O)[C@](O)(C(=O)OC)C1` it was -0.184 (inactive) and -0.224 (inactive); in that of `C=C[C@@H](C)[C@@H](O)c1ccc(OCCO)cc1`, 0.795 (inactive) and 1.13 (inactive). For `C=CCN(Cc1ccccc1)C(=O)C1N(C(C)(C)CO)C(=O)C2C(C(=O)O)C3C=CC21O3` (centres undefined), the z-score is -0.0639 (inactive) and 0.0039 (inactive). In the case of `C=CCN(C(=O)C1N(C(C)(C)CO)C(=O)C2C(C(=O)O)C3C=CC21O3)c1ccc(OC)cc1` (centres undefined) it was 1.09 (inactive) and 0.546 (inactive); in that of `COC(=O)c1c2oc(c1C(=O)OC)C(=O)N[C@@H](Cc1ccccc1)Cn1cc(nn1)C1(CCCCC1)NC(=O)N[C@H](CO)CC2`, 1.56 (inactive) and 0.279 (inactive); in that of `C=C[C@H](C)[C@H](O)c1ccc(O)c2ccccc12`, 1.31 (inactive) and 1.91 (inactive). In the case of `CCOC(=O)C[C@H]1[C@H](OC(=O)c2ccccc2-c2ccccc2)[C@@H](NC(=O)Cc2ccc(OC)cc2)c2cc(OCCCO)ccc2N1C(=O)c1ccc2ccccc2n1`, the z-score was 1.25 (inactive) and 0.422 (inactive).

As for `CC(C)OC(=O)C=C1C[C@@H](c2ccccc2)O[C@@H](c2ccccc2)O1`, the z-score is 0.945 (inactive) and 0.907 (inactive). In the case of `COC(=O)C1=C(C)N(Cc2ccccc2)C2=C(C(=O)c3ccccc3)[C@H](c3ccccc3)[C@@](O)(C(=O)OC)C(=O)N2[C@@H]1c1ccccc1` it was 0.592 (inactive) and 0.607 (inactive); in that of `COC(=O)[C@@]1(Cc2ccc(F)cc2)[C@H]2c3cc(C(=O)N4CCCC4)n(Cc4c(CO)[nH]cc(C)c4=O)c3C[C@H]2CN1C(=O)c1ccccc1`, -0.104 (inactive) and -0.339 (inactive). For `C[N+](C)(C)CCCCCCNC(=O)[C@H]1C[C@H]2C(=O)N[C@@H](CCCC[N+](C)(C)C)C(=O)N2[C@H]1c1ccc(O)cc1` the value was -0.978 (inactive) and 1.03 (inactive); for `CC(CO)N1C(=O)[C@@H]2C3C(=O)OCCC=C[C@H]3OC23C=CCN(CCN2CCOCC2)C(=O)[C@@H]13` (some centres undefined), -0.839 (inactive) and -0.358 (inactive); for `CCCC[C@@H]1CN2[C@H](c3ccc(Br)cc3)[C@@H](C)CC[C@H]2C(=O)O1`, 0.958 (inactive) and 0.41 (inactive). `CO[C@H]1COC(=O)CC=C[C@H](C)[C@H](OC)COC(=O)[C@@H](C)COC(=O)CC=C[C@@H]1C`: the z-score was 0.658 (inactive) and 1.09 (inactive).
